Assay outcomes as filed in PubChem BioAssay.
Methyltransferases = Primary Screen for Target Class Profiling of Small Molecule Inhibitors of Methyltransferases; 3.9% of 25,000 active; calls only at 40 µM; AID 1745853, 2022; purified enzyme, MTase-Glo SAH luminescence; active compounds read low; call rule not given here
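Each enzyme was assayed with SAM and its substrate. SAH formation detected by MTase-Glo luminescence; single-point 40 uM screen[…].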
* hit, by the source's call; i = inactive; + = active, no number; ! = not confirmed by another sample. This excerpt belongs to a sample that is enriched for hits. On the % scale 0 is the no-effect control and ±100 the full control effect.

SMILES | Methyltransferases
COC(=O)C1C(CC(C)=O)C=CC(O)C12Oc1cc(C)cc(O)c1C2=O (stereo not drawn) | i
O=C(CCc1nnc2n(Cc3ccccc3)c(=O)c3ccccc3n12)NCCN1CCCC1 | i
CC1(C(=O)NC2CCCC2)Cn2c(cc3sccc32)C(=O)N1Cc1ccccc1Cl (stereo not drawn) | i
CC(C)n1nc(Cc2cccc3ccccc23)c2c(N)ncnc21 | +
CC1(C(=O)NC2CCCC2)Cn2c(cc3ccccc32)C(=O)N1Cc1ccc(F)cc1 (stereo not drawn) | i
O=C(CCSCc1ccco1)NNC(=O)N1Cc2ccccc2Oc2ccc(Cl)cc21 | i
COc1cccc(OC)c1-c1ccc(C[C@H](NC(=O)c2c(Cl)cccc2Cl)C(=O)O)cc1 | i
CCC(C)NC(=O)c1ccc2c(=O)n(C(C)C)c3nn(CC(=O)c4cccc(Cl)c4)c(=O)n3c2c1 (stereo not drawn) | i
COC(=O)c1ccc(NC(=O)N2Cc3c(sc4c3CCCC4)-n3cccc3C2c2cc(F)cc(F)c2)cc1 (stereo not drawn) | i
COc1ccc(CN2C(=O)c3cc4ccccc4n3CC2(C)C(=O)NCc2ccccc2OC)cc1 (stereo not drawn) | i
Cc1ccc(Cn2c(=O)c3ccccc3n3c(=O)n(CC(=O)c4ccc(C)cc4)nc23)cc1 | i
C=CCc1ccc(O[C@@H]2O[C@H](CO)[C@@H](O)[C@H](O)[C@H]2O)c(O[C@@H]2O[C@H](CO)[C@@H](O)[C@H](O)[C@H]2O)c1 | i
O=C(c1ccco1)N1CCC(N2CC3(CCCC3)C2c2ccccc2)CC1 (stereo not drawn) | i
CCC(C)N1C(=O)c2cc3sccc3n2CC1(C)C(=O)NC1CCCCCCC1 (stereo not drawn) | i
CN1C(=O)c2cc(C(=O)NCc3ccc(Cl)cc3)nn2CC1(C)C(=O)NCc1ccccc1 (stereo not drawn) | i
CC(C)CCNc1nc2c(-c3cccc(Br)c3)nnn2c2ccccc12 | i
Cc1ccc2c(c1)c(=O)[nH]c1c(C(=O)NCc3ccc4c(c3)OCO4)sc(=S)n12 | +
CCCn1c(=O)c2ccc(C(=O)NC(C)CC)cc2n2c(=O)n(CC(=O)c3ccc(Cl)cc3)nc12 (stereo not drawn) | i
COc1ccc(C(=O)N2CC[C@H](c3nnc(-c4ccccc4)o3)C2)cc1 | i
O=C1CCN(Cc2cccc(F)c2)CCCCCCN1 | i
COc1ccc(Cl)cc1S(=O)(=O)Nc1ccc2[nH]c(=O)[nH]c2c1 | i
Cc1ccc(CNS(=O)(=O)c2cc3c(cc2Cl)n(C)c(=O)n3C)cc1 | i
CC1(C)CCC2=C(O1)c1ccccc1C(=O)C2=O | +
COc1ccc(C2(C(=O)N3C[C@@H](Oc4cccnc4)C[C@H]3C(=O)NC3CC3)CC2)cc1 | i
O=S1(=O)CCN(Cc2cc(NCC3CCOCC3)c3[nH]c(-c4ccccc4)cc3c2)CC1 | +
SMILES | Methyltransferases
COC(=O)CNC(=O)NCCc1ncc(C)n1C1CCCC1 | i
Oc1ccc(C2CNCc3sccc32)cc1O (stereo not drawn) | +
COc1cccc(COC2CN(CCc3ccccc3)C(=O)CN(C(=O)CN3CCOC3=O)C2)c1 (stereo not drawn) | i
CCCN(C)c1nccnc1OC1CCN(C(=O)c2cccc(OC)c2OC)C1 (stereo not drawn) | i
COCc1nnc(C2CC3(CCN(C(=O)c4cccc(C)c4)CC3)CN2C)o1 (stereo not drawn) | i
Cc1ccc(S(=O)(=O)c2nnn3c2nc(NCc2ccccc2)c2ccccc23)c(C)c1 | i
COc1ccccc1N1C(=O)c2cc3ccccc3n2CC1(C)C(=O)NC1CCCCCC1 (stereo not drawn) | i
CC1CCC(NC(=O)C2(C)Cn3c(cc4occc43)C(=O)N2Cc2cccs2)CC1 (stereo not drawn) | i
Cc1ccc(Cn2c(=O)c3ccccc3n3c(CCC(=O)N4CCC(N5CCCCC5)CC4)nnc23)cc1 | +
C=CC(=O)Nc1cccc(Nc2nc(Nc3ccc(Oc4ccnc(C(=O)NC)c4)cc3)ncc2F)c1 | +
CN1C(=O)c2cc(C(=O)NCCN3CCOCC3)nn2CC1(C)C(=O)NCc1ccccc1 (stereo not drawn) | i
CC(C)NC(=O)N1Cc2c(sc3c2CCCC3)-n2cccc2C1c1ccc(Cl)cc1 (stereo not drawn) | i
CC1=C(C)C(=O)OC(C(C)C2C(O)CC3C4C5OC5C5(O)CC(OC6OC(CO)C(OC7OC(C)C(O)C(O)C7O)C(O)C6O)CC(O)C5(C)C4CCC32C)C1 (stereo not drawn) | i
COc1ccc(C(=O)N[C@@H]2CN(C(=O)Nc3cccc(C(F)(F)F)c3)CCC[C@H]2O)cc1 | i
CC1(C)CC[C@]2(C(=O)O[C@@H]3O[C@H](CO)[C@@H](O)[C@H](O)[C@H]3O)CC[C@]3(C)C(=CCC4[C@@]5(C)C[C@@H](O)[C@H](O)C(C)(C)C5CC[C@]43C)C2[C@@H]1O (stereo partly drawn) | +
O=C1NC(=O)C(c2c[nH]c3ccccc23)=C1c1c[nH]c2ccccc12 | +
Nc1nc2c(cnn2CCc2ccccc2)c2nc(-c3ccco3)nn12 | +
COC(=O)C1=COC(OC2OC(CO)C(O)C(O)C2O)C2C(COC(=O)/C=C/c3ccc(O)c(O)c3)C(O)C(O)C12 (stereo not drawn) | i
O=C(O)c1ccc2c(c1)C1C=CCC1C(c1ccc(Cl)cc1)N2 (stereo not drawn) | +
COc1ccc(C)cc1NC(=O)Cn1c(=O)oc2cc(S(=O)(=O)N3CC(C)CC(C)C3)ccc21 (stereo not drawn) | i
CCC(C)NC(=O)c1ccc2c(=O)n(C)c3nn(CC(=O)Nc4ccc(C)cc4C)c(=O)n3c2c1 (stereo not drawn) | i
CC(C)(C)CC(C)(C)c1ccc(OCCOCC[N+](C)(C)Cc2ccccc2)cc1 | +
CC1(C)CCC2(C(=O)OC3OCC(O)C(O)C3O)CCC3(C)C(=CCC4C5(C)CC(O)C(OC6OC(COC7OCC(O)C(O)C7O)C(O)C(O)C6O)C(C)(C)C5CCC43C)C2C1 (stereo not drawn) | i
CC(=O)Nc1c2n(c3ccc(F)cc13)CC(C)(C(=O)NCCC(C)C)N(C1CCCCC1)C2=O (stereo not drawn) | i
CCCN1C(=O)c2c(C(=O)Nc3cc(F)ccc3F)ncn2CC1(C)C(=O)NCc1ccc(C)cc1 (stereo not drawn) | i
SMILES | Methyltransferases
CC(C)(C)c1ccc(S(=O)(=O)/C=C/C#N)cc1 | +
CC(C)CCn1c(=O)c2ccc(C(=O)NC(C)C)cc2n2c(=O)n(CC(=O)NC3CCCC3)nc12 | i
CCCNC(=O)Nc1ccc(Oc2ncnc3cc(OC)c(OC)cc23)cc1Cl | i
O=C(Cn1c(=O)oc2cc(S(=O)(=O)NCc3ccccc3)ccc21)N1CCCCC1 | i
CCCN1C(=O)c2c(C(=O)NCCc3ccccc3Cl)ncn2CC1(C)C(=O)NC1CCCC1 (stereo not drawn) | i
N#Cc1ccc(-c2csc(NN=C3CCCC3)n2)cc1 | +!
CS(=O)(=O)N1CCc2c(-c3cnc(N)nc3)nc(N3CCOCC3)nc21 | i
CC(C)CCN1C(=O)c2cc3sccc3n2CC1(C)C(=O)NC1CCCCC1C (stereo not drawn) | i
COc1ccc(Cl)cc1N1C(=O)CSc2c(c3ccccc3n2C)C1C(=O)NCc1ccccc1 (stereo not drawn) | i
CC(C)Oc1ccc(CN2C(=O)c3nc4ccccc4n3CC2(C)C(=O)NC2CCCCCC2)cc1 (stereo not drawn) | i
O=C1NC(=O)/C(=C/c2ccc(-c3ccc(F)cc3O)o2)S1 | +
COc1ccc(-n2c(C)cc(CNS(=O)(=O)c3ccc4c(c3)oc(=O)n4C)c2C)cc1 | i
COc1ccc(-c2cc3n(n2)CC(C)(C(=O)NCc2ccccc2)N(CCc2ccc(Cl)cc2)C3=O)cc1 (stereo not drawn) | i
Cn1cccc1CN1C[C@@H](CO)[C@H](c2ccncc2)C1 | i
Cn1nnc2cc(CNC(=O)c3cccnc3)ccc21 | i
CCOc1ccccc1CN1C(=O)c2cc3sccc3n2CC1(C)C(=O)NC1CCCC1 (stereo not drawn) | i
N#Cc1c(O)c2c(-c3ccc(-c4ccccc4O)cc3)csc2[nH]c1=O | +!
